# Source: PubChem BioAssay (NCI)
# This is part of a sample that, as a whole, favours compounds with a hit. Of some 79,000 tested, about 15% had one in any assay. A number with no mark means an inactive call. Activity calls are given as the source filed them. Rule as the data show it: active = growth inhibition above about 70%; inactive = the rest.
# Assays:
# [1] = NCI Yeast Anticancer Drug Screen. Data for the rad52 strain (AID 147);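 also: 0% = growth of vehicle-treated control cultures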; settings: S. cerevisiae rad52 mutant growth inhibition, stronger effect = higher value
# How it was run: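 Here a repair-compromised yeast strain receives each compound; its growth is then quantified and normalised to vehicle-only controls.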
# [2] = NCI Yeast Anticancer Drug Screen. Data for the wt1 strain (AID 149);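 also: 0% = growth of vehicle-treated wt1 cultures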; settings: S. cerevisiae wt1 strain (SPY 50644) growth inhibition, stronger effect = higher value
# How it was run: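 Yeast wt1 strain exposed to compounds; growth inhibition measured relative to vehicle-treated controls.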
# [3] = NCI Yeast Anticancer Drug Screen. Data for the rad50EPP+ strain (AID 151);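 also: 0% = growth of vehicle-treated control cultures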; settings: S. cerevisiae rad50 mutant strain, stronger effect = higher value
# How it was run: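 Read-out is yeast growth inhibition relative to vehicle; cells used were the rad50EPP+ strain.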
# [4] = NCI Yeast Anticancer Drug Screen. Data for the mgt1 strain (AID 153); settings: S. cerevisiae mgt1 mutant growth inhibition, stronger effect = higher value
# How it was run: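 Measured: inhibition of mgt1 yeast growth by compound, normalized to vehicle-treated cultures.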
# [5] = NCI Yeast Anticancer Drug Screen. Data for the rad50 strain (AID 155);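 also: 0% = growth of vehicle-only cultures of the same strain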; settings: S. cerevisiae rad50 strain growth inhibition, stronger effect = higher value
# How it was run: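 Yeast carrying a defined DNA repair defect were exposed to test compounds, and growth was compared with vehicle-treated controls to give percent inhibition.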
# [6] = NCI Yeast Anticancer Drug Screen. Data for the mec2-1 strain (AID 157); settings: S. cerevisiae mec2-1 strain, stronger effect = higher value
# How it was run: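 Using mec2-1 yeast: add compound, measure growth, express inhibition versus vehicle-treated cultures.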
# [7] = NCI Yeast Anticancer Drug Screen. Data for the rad14 strain (AID 159);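 also: 0% = growth of vehicle-treated control cultures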; settings: S. cerevisiae rad14 strain growth inhibition, stronger effect = higher value
# How it was run: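 Yeast cells carrying a defined DNA-repair defect were exposed to compounds, and growth inhibition was calculated relative to vehicle-treated control cultures.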
# [8] = NCI Yeast Anticancer Drug Screen. Data for the CLN2oe strain (AID 163);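 also: 0% = growth of vehicle-only control cultures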; settings: S. cerevisiae CLN2oe strain, stronger effect = higher value
# How it was run: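 Whole-cell yeast growth assay. A strain engineered for altered cell-cycle control received compound, and inhibition relative to vehicle-treated cultures was recorded.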
# [9] = NCI Yeast Anticancer Drug Screen. Data for the bub3 strain (AID 167); settings: S. cerevisiae bub3 mutant strain, stronger effect = higher value
# How it was run: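 Compounds were applied to a genetically altered yeast strain carrying a cell-cycle control defect. Growth inhibition was scored against vehicle-treated controls.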
# [10] = NCI Yeast Anticancer Drug Screen. Data for the wt2 strain (AID 169);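 also: 0% = growth of vehicle-treated yeast cultures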; settings: S. cerevisiae wt2 strain growth inhibition, stronger effect = higher value
# How it was run: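 Treated yeast vs. vehicle-treated yeast: growth inhibition determined.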
# [11] = NCI Yeast Anticancer Drug Screen. Data for the sgs1 strain (AID 173);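 also: 0% = growth of vehicle-only control cultures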; settings: S. cerevisiae sgs1 mutant, stronger effect = higher value
# How it was run: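 A genetically defined yeast mutant is incubated with the test compound, and its growth is compared to that of the same strain given vehicle.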
# [12] = NCI Yeast Anticancer Drug Screen. Data for the mlh1 rad18 strain (AID 175); settings: S. cerevisiae mlh1 rad18 strain growth inhibition, stronger effect = higher value
# How it was run: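 Steps: expose repair-defective yeast to compound; measure growth; express inhibition against vehicle-treated controls.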
# [13] = NCI Yeast Anticancer Drug Screen. Data for the rad18 strain (AID 177); settings: S. cerevisiae rad18 mutant growth inhibition, stronger effect = higher value
# How it was run: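 Measured value is growth inhibition of a yeast strain bearing a DNA repair alteration, referenced to vehicle-treated cells.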
# [14] = at 5.0 µM (retest, dose inferred, filed as 0.5)
# [15] = at 50.0 µM (retest, dose inferred, filed as 5.0)
smiles,measurement,setting,value
N#CN1C2CCC1CC(=O)C2,growth inhibition,[1]; at 1.2 µM,-12%
same,growth inhibition,[1]; at 3.7 µM,-32%
same,growth inhibition,[1]; at 11.0 µM,-21%
same,growth inhibition,[1]; at 33.0 µM,-18%
same,growth inhibition,[1]; at 100.0 µM,-21%
same,growth inhibition,[2]; at 1.2 µM,-25%
same,growth inhibition,[2]; at 3.7 µM,-37%
same,growth inhibition,[2]; at 11.0 µM,-46%
same,growth inhibition,[2]; at 33.0 µM,-53%
same,growth inhibition,[2]; at 100.0 µM,-35%
same,growth inhibition,[3]; at 1.2 µM,-25%
same,growth inhibition,[3]; at 3.7 µM,-35%
same,growth inhibition,[3]; at 11.0 µM,-27%
same,growth inhibition,[3]; at 33.0 µM,-43%
same,growth inhibition,[3]; at 100.0 µM,-33%
same,growth inhibition,[4]; at 1.2 µM,-8%
same,growth inhibition,[4]; at 3.7 µM,-10%
same,growth inhibition,[4]; at 11.0 µM,-13%
same,growth inhibition,[4]; at 33.0 µM,-11%
same,growth inhibition,[4]; at 100.0 µM,-8%
same,growth inhibition,[5]; at 1.2 µM,3%
same,growth inhibition,[5]; at 3.7 µM,1%
same,growth inhibition,[5]; [14],66%
same,growth inhibition,[5]; at 11.0 µM,-34%
same,growth inhibition,[5]; at 33.0 µM,-40%
same,growth inhibition,[5]; [15],99% (active)
same,growth inhibition,[5]; at 50.0 µM,66%
same,growth inhibition,[5]; at 100.0 µM,-24%
same,growth inhibition,[6]; at 1.2 µM,-27%
same,growth inhibition,[6]; at 3.7 µM,-36%
same,growth inhibition,[6]; [14],63%
same,growth inhibition,[6]; at 11.0 µM,-54%
same,growth inhibition,[6]; at 33.0 µM,-24%
same,growth inhibition,[6]; [15],84% (active)
same,growth inhibition,[6]; at 50.0 µM,43.6%
same,growth inhibition,[6]; at 100.0 µM,-36%
same,growth inhibition,[7]; at 1.2 µM,-26%
same,growth inhibition,[7]; at 3.7 µM,-23%
same,growth inhibition,[7]; at 11.0 µM,-13%
same,growth inhibition,[7]; at 33.0 µM,-2%
same,growth inhibition,[7]; at 100.0 µM,8%
same,growth inhibition,[8]; at 1.2 µM,12%
same,growth inhibition,[8]; at 3.7 µM,7%
same,growth inhibition,[8]; at 11.0 µM,-28%
same,growth inhibition,[8]; at 33.0 µM,-27%
same,growth inhibition,[8]; at 100.0 µM,-11%
same,growth inhibition,[9]; at 1.2 µM,14%
same,growth inhibition,[9]; at 3.7 µM,23%
same,growth inhibition,[9]; [14],39%
same,growth inhibition,[9]; at 11.0 µM,15%
same,growth inhibition,[9]; at 33.0 µM,27%
same,growth inhibition,[9]; [15],12%
same,growth inhibition,[9]; at 50.0 µM,57.3%
same,growth inhibition,[9]; at 100.0 µM,31%
same,growth inhibition,[10]; at 1.2 µM,-18%
same,growth inhibition,[10]; at 3.7 µM,-16%
same,growth inhibition,[10]; at 11.0 µM,-19%
same,growth inhibition,[10]; at 33.0 µM,-22%
same,growth inhibition,[10]; at 100.0 µM,-25%
same,growth inhibition,[11]; at 1.2 µM,-17%
same,growth inhibition,[11]; at 3.7 µM,-20%
same,growth inhibition,[11]; at 11.0 µM,-12%
same,growth inhibition,[11]; at 33.0 µM,-23%
same,growth inhibition,[11]; at 100.0 µM,-24%
same,growth inhibition,[12]; [14],75% (active)
same,growth inhibition,[12]; [15],100% (active)
same,growth inhibition,[12]; at 50.0 µM,62.1%
same,growth inhibition,[13]; at 1.2 µM,-10%
same,growth inhibition,[13]; at 3.7 µM,-15%
same,growth inhibition,[13]; at 11.0 µM,-22%
same,growth inhibition,[13]; at 33.0 µM,-21%
same,growth inhibition,[13]; at 100.0 µM,-9%
